This note sets out measurements from PubChem BioAssay.

Assay [1] in a line: inhibitors of TNFa-induced NFkB p65 translocation, primary screen, imaging, HUVEC, MLSMR starter and 10KST1 sets (AID 438;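 active means inhibition above 20% together with a positive visual image hit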;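 further: compound added about 3h40 before a 20 min TNFalpha stimulation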;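 on inhibition: signal is the nuclear over cytoplasmic p65 intensity ratio per well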). Particulars: HUVEC TNFa-induced p65 nuclear translocation; cell count: measured here: nuclei count (cytotoxicity indicator), at 2.08 µM; inhibition: at 2 µM, stronger effect = higher value, 0% TNFa-plus-vehicle, 100% no-TNFa wells.
A short description of assay [2]: inhibitors of mutant huntingtin aggregation, primary screen, imaging, exon1htt(103Q)mCFP cells, high-content imaging (AID 483;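 active means visual image review flags a hit and inhibition of aggregation exceeds 20%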;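 further: compound exposure lasted 3 days before fixation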;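 on nuclei count: percent of the per-plate median nuclei count of sample wells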). The settings on record: exon1htt(103Q)mCFP cell line, aggregate imaging, at 2 µM; inhibition of aggregation: stronger effect = higher value; nuclei count: measured here: cell count, toxicity.
The nature of assay [3]: inhibitors of E-selectin induction by TNFa, primary screen, imaging, HUVEC, immunofluorescence, MLSMR starter and 10KST1 sets (AID 487;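 active means visually confirmed hit in the image check and inhibition above 20%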;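 on inhibition: signal is fraction of cell area covered by stained E-selectin grains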;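 on nuclei count: 100% = median nuclei count of all wells on the same plate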). The settings on record: HUVEC TNFalpha-induced E-selectin immunofluorescence imaging, at 2 µM; inhibition: stronger effect = higher value; nuclei count: measured here: cell number, toxicity.
Assay [4] has as its target Voltage-gated potassium channel subunit beta-2 (Rattus norvegicus) (UniProt P62483). Briefly: KvBeta enzyme negative modulators, primary screen, biochemical, NADPH fluorescence (AID 622;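 active means fluorescence slope higher than the sample average by over 3 SD, cut at about -0.22 in these data, passing the limit was not always enough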;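 further: slope of raw intensity against log time taken from 70 to 1610 s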). The settings on record: recombinant KvBeta, 4-cyanobenzaldehyde reduction, at 10 µM, stronger effect = higher value.
Assay [5] shares this target. In words: KvBeta positive modulators, primary screen, biochemical, NADPH fluorescence (AID 623;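 active means NADPH fluorescence slope more negative than the mean of all samples by about 3 SD, 99.7% confidence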;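 further: fluorescence intensity change per second fitted from 20 to 320 s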). Particulars: Recombinant KvBeta, NADPH fluorescence decrease slope, 10 min; at 10 µM; stronger effect = lower value.
For assay [6], the target named is Alpha-2C adrenergic receptor (Homo sapiens) (UniProt P18825). Briefly: modulators of alpha2C/GIRK thallium flux, primary screen, cell-based, HEK293 alpha2C/GIRK1/2 (AID 624;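 active means fluorescence slope after compound addition differing from the mean of all screened samples at 99.7% confidence, in either direction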;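 further: slope of fluorescence ratio to pre-addition baseline per second over 15 to 24 s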). Particulars: thallium flux BTC fluorescence, at 10 µM, actives lie on both sides.
Assay [7] can be described thus: inhibitors of Sendai virus-induced IRF3 signaling, primary screen, TLR/RLR signaling modifier project, cell-based, Sendai virus stimulus, luciferase, 10K MLSCN set (AID 602276).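 Further: firefly luciferase from ISG56 promoter only with Renilla not read in this screen; 0% = Sendai virus plus DMSO and 100% = medium plus DMSO without virus.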 The settings on record: HEK293 RL24 IRF3 luciferase reporter, at 10 µM, stronger effect = higher value. Background: In a reporter assay the amount or activity of a reporter protein is the signal.
A short description of assay [8]: inhibitors of poly I:C-induced TLR3 signaling, primary screen, cell-based, poly I:C stimulus, luciferase, 10K MLSCN set (AID 602277;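 active means inhibition of the reporter signal at or above 50%; inactive means inhibition below 50%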). Particulars: HEK293-TLR3 RL24 IRF3 luciferase reporter, at 10 µM, stronger effect = higher value.

The source made the active and inactive calls.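 How the source made its calls, unless noted: active means inhibition at or above 50% at 10 µM; inactive means inhibition below 50%.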

For orientation: inhibition means the change of the read-out against control, counted positive when it falls.

Sequence of Voltage-gated potassium channel subunit beta-2 (Rattus norvegicus) (P62483 whole entry, looked up): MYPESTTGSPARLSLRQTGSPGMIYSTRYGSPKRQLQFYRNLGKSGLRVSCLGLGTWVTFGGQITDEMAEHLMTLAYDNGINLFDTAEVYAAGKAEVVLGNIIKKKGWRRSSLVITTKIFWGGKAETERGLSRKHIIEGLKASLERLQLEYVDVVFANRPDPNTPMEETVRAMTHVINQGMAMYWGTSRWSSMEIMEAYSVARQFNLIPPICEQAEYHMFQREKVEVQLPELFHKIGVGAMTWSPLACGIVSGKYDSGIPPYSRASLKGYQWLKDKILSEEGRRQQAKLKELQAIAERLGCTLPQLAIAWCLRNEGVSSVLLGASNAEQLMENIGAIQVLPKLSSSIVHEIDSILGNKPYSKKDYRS
Sequence of Alpha-2C adrenergic receptor (Homo sapiens) (P18825 whole entry, looked up): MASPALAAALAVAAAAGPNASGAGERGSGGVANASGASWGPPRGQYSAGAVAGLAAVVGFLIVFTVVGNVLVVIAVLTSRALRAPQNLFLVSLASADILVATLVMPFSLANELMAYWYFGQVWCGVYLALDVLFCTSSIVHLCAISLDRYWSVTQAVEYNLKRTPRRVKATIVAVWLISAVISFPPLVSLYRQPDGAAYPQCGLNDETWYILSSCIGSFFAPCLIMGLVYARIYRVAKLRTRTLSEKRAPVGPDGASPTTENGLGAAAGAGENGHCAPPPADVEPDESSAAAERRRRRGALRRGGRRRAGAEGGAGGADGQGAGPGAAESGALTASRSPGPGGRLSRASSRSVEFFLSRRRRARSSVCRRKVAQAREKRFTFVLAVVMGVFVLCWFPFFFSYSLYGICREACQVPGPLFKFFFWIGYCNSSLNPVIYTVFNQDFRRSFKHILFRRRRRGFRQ

Regarding `CSc1nc(C)c(C(=O)Nc2ccccc2)c(C)c1C#N`, the cell count in assay [1] worked out at 761. Besides, the inhibition in assay [1] was -11.2% (inactive); in assay [3], -40.9% (inactive); in assay [7] it was 16.8% (inactive); in assay [8], 18.5% (inactive). The inhibition of aggregation in assay [2] is -5.9% (inactive). Further, the nuclei count is 103% in assay [2] and 118% in assay [3]. The fluorescence slope in assay [4] was -0.483 (inactive). The NADPH fluorescence slope in assay [5] was -2.5e-05 (inactive). The slope in assay [6] is 0.00491 (inactive).
Consider `O=C(Nc1cccc2ccccc12)c1cnccn1`, for which the cell count in assay [1] was 419. The inhibition in assay [1] was 11.7% (inactive); in assay [3] it was -180% (inactive); in assay [7], -180% (inactive); in assay [8], 99.3% (active). Besides, the inhibition of aggregation in assay [2] was 5.1% (inactive). Besides, the figures for the nuclei count in assay [2] and in assay [3] were 96.9% and 117%, respectively. Moreover, in assay [4], the fluorescence slope was -0.52 (inactive). For the same compound, in assay [5], the NADPH fluorescence slope was -3.3e-05 (inactive). In assay [6], the slope was 0.00645 (inactive).
As to `Cc1nc2sc(C(c3cccs3)N3CC(C)CC(C)C3)c(O)n2n1` (stereo not given), the cell count in assay [1] was 614. The inhibition in assay [1] was 3.9% (inactive); in assay [3], -12.3% (inactive); in assay [7], 11.2% (inactive); in assay [8], 21.5% (inactive). Besides, the inhibition of aggregation in assay [2] is 27.2% (inactive). Also, the nuclei count in assay [2] stood at 118%; in assay [3], 109%. For the same compound, the fluorescence slope in assay [4] is -0.545 (inactive). In addition, the NADPH fluorescence slope in assay [5] is 4.4e-06 (inactive). In addition, the slope in assay [6] was 0.00614 (inactive).
As to `COc1ccc(Cc2nnc(NC(=O)Cc3cccs3)s2)cc1`, in assay [1], the cell count stood at 674. Moreover, the inhibition in assay [1] is -27.6% (inactive); in assay [3], 14.9% (inactive); in assay [7], -11% (inactive); in assay [8], 100% (active). In addition, the inhibition of aggregation in assay [2] was 8.6% (inactive). Further, the values for the nuclei count in assay [2] and in assay [3] were 105% and 101%, respectively. Besides, the fluorescence slope in assay [4] was -0.568 (inactive). Further, the NADPH fluorescence slope in assay [5] was 2.7e-05 (inactive). Moreover, in assay [6], the slope was 0.0056 (inactive).
On to `COc1ccc(CNc2nc3nc(C)c(Cl)c(C)n3n2)cc1OC`, for which the cell count in assay [1] is 684. Moreover, the inhibition was -23.3% (inactive) in assay [1], -4.1% (inactive) in assay [3], 3.08% (inactive) in assay [7] and -10.6% (inactive) in assay [8]. In assay [2], the inhibition of aggregation is -2.8% (inactive). The nuclei count in assay [2] stood at 110%; in assay [3], 105%. Moreover, the fluorescence slope in assay [4] was -0.331 (inactive). Further, in assay [5], the NADPH fluorescence slope was -6e-05 (inactive). Also, in assay [6], the slope was 0.00515 (inactive).
`Cc1nnc(SCC(=O)NCc2ccccc2)s1`: the cell count in assay [1] was 513. The inhibition was -11.9% (inactive) in assay [1], 10.5% (inactive) in assay [3], 1.7% (inactive) in assay [7] and 30.9% (inactive) in assay [8]. Besides, the inhibition of aggregation in assay [2] is 27.7% (inactive). Also, the nuclei count in assay [2] was 78.7%; in assay [3], 120%. Besides, the fluorescence slope in assay [4] is -0.447 (inactive). Besides, in assay [5], the NADPH fluorescence slope was -2.7e-05 (inactive). Also, in assay [6], the slope was 0.00344 (inactive).
`COC(=O)c1cc(-c2ccccc2)sc1NC(=O)c1cc(C)on1`: the cell count in assay [1] was 365. For the same compound, the inhibition in assay [1] is -2.2% (inactive); in assay [3] it was -21.2% (inactive); in assay [7], -14.9% (inactive); in assay [8], -8.07% (inactive). Besides, in assay [2], the inhibition of aggregation is -13.8% (inactive). In addition, the nuclei count is 104% in assay [2] and 111% in assay [3]. The fluorescence slope in assay [4] is -0.342 (inactive). Moreover, in assay [5], the NADPH fluorescence slope is -1.3e-05 (inactive). Besides, the slope in assay [6] is 0.00783 (inactive).
Regarding `COc1ccc(-n2c(SCc3ccc(C#N)cc3)nnc2-c2ccccn2)cc1`, in assay [1], the cell count worked out at 692. Moreover, the inhibition in assay [1] is -5.8% (inactive); in assay [3], -18.8% (inactive); in assay [7], -1.12% (inactive); in assay [8], 11.2% (inactive). Besides, the inhibition of aggregation in assay [2] is -4.4% (inactive). In addition, the values for the nuclei count in assay [2] and in assay [3] were 105% and 118%, respectively. Further, the fluorescence slope in assay [4] was -0.599 (inactive). Besides, in assay [5], the NADPH fluorescence slope was -3.8e-05 (inactive). The slope in assay [6] was 0.00521 (inactive).
Consider `COc1ccc(C2=NOC(C(=O)NC3CCCCC3)C2)cc1OC` (stereo not given), for which the cell count in assay [1] turned out to be 832. The inhibition was -14.3% (inactive) in assay [1], -84.9% (inactive) in assay [3], 14.9% (inactive) in assay [7] and 20.1% (inactive) in assay [8]. Further, the inhibition of aggregation in assay [2] is 1.9% (inactive). Further, the nuclei count came to 104% in assay [2] and 96.1% in assay [3]. For the same compound, in assay [4], the fluorescence slope is -0.547 (inactive). The NADPH fluorescence slope in assay [5] is -4.1e-05 (inactive). Besides, the slope in assay [6] is 0.00464 (inactive).
Consider `Cc1ccc(C)c(N2CCN(C(=O)c3cc4ccccn4n3)CC2)c1`, for which the cell count in assay [1] was 584. The inhibition is -2.9% (inactive) in assay [1], -31.8% (inactive) in assay [3], -3.21% (inactive) in assay [7] and 21.6% (inactive) in assay [8]. Also, the inhibition of aggregation in assay [2] is -16.9% (inactive). In addition, the nuclei count in assay [2] turned out to be 103%; in assay [3], 118%. In assay [4], the fluorescence slope was -0.615 (inactive). In addition, the NADPH fluorescence slope in assay [5] was -2.1e-05 (inactive). For the same compound, the slope in assay [6] was 0.00707 (inactive).
